# Screening data as filed in PubChem BioAssay.
# MPTP block = mitochondrial permeability transition pore inhibitors, primary screen, biochemical, isolated mouse mitochondria, absorbance | Ca2+ swelling absorbance, 30 min | inhibition, % at 10 µM | actives 1.4% (n = 360,000) | AID 602449, 2012;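 active means inhibition of 50% or more, scaled per plate between neutral and stimulator controls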;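 further: 0% = DMSO wells given calcium and 100% = 1 mM EGTA wells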
# CFTR F508del cor = F508del CFTR correction, initial screen, CFBE line, single point; CFBE cells, YFP halide quenching; stimulated with forskolin plus potentiator P3; % fluorescence drop versus neutral controls; activity (quench increase), % at 7.58 µM; actives 0.36% (n = 350,000); AID 720511, 2013;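 active means mean added fluorescence quench of at least 8% versus neutral control, with both replicates also reaching 8%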;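 further: cells transiently co-express mutant CFTR-F508del with the halide-sensitive YFP; corrector assay measuring rescue of mutant channel to the surface after 24 h compound exposure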
# CendR NRP1 mod = modulators of CendR peptide binding to NRP-1, primary screen, biochemical, fluorescence polarization, uHTS | Neuropilin-1 (Homo sapiens), O14786 | FAM-RPARPAR peptide binding to NRP-1 | inhibition, % at 25 µM | actives 0.85% (n = 360,000) | AID 602438, 2012;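 active means inhibition or corrected inhibition above about 18%, plus a signal ratio from 0.5 to 1.5, limit read from the data, passing the limit was not always enough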
# SKN-1 block = suppressors of acrylamide-induced Pgst-4::GFP reporter in worms, primary screen, SKN-1 inhibitor project, whole organism, uHTS, GFP/RFP fluorescence ratio, strain VP596; C. elegans VP596 Pgst-4::GFP/RFP ratio, 24 h; AID 624304, 2012; actives 0.49% (n = 360,000); inhibition, % at 21.8 µM;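 active means interference check ratio from 0.5 to 1.5 plus GFP to RFP signal ratio inhibition reaching or exceeding a fixed threshold, cut at about 30% in these data, passing the limit was not always enough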
# ATG4B inhibitor = ATG4B protease inhibitors, primary screen, biochemical, fluorescence, uHTS; inhibition, % at 8.33 µM; actives 0.51% (n = 340,000); Cysteine protease ATG4B (Homo sapiens), Q9Y4P1; ATG4B cleavage of LC3-PLA2, NBD-HPC fluorescence, 1 h; AID 504462, 2011; in the data active means inhibition above about 40%
# Target sequence (Q9Y4P1 whole entry, looked up): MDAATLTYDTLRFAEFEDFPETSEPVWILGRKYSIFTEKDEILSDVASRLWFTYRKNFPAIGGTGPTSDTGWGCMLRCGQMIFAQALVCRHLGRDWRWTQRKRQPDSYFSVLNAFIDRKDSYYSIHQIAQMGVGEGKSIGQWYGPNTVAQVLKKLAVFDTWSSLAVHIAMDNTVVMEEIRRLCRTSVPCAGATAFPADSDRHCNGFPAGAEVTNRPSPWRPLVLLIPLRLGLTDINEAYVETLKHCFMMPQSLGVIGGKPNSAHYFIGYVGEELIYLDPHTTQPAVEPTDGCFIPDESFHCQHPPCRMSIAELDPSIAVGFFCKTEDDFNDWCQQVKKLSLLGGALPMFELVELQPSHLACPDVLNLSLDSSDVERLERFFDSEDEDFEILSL
# Numbers without * were called inactive; / = no result shown. Hits are enriched below; roughly 2.7% of the tested compounds scored in any of these assays.
SMILES,MPTP block,CFTR F508del cor,CendR NRP1 mod,SKN-1 block,ATG4B inhibitor
CC(C)(C)c1ccc(C(=O)c2c[nH]c(C(=O)NCCCN3CCOCC3)c2)cc1,-2,/,-6,8,4
Cc1cc(C(=O)NNC(=O)c2ccc(S(=O)(=O)N(C)C)cc2)c(C)o1,0,/,2,-3,-9
CCOC(=O)c1c(-c2ccc(C)o2)csc1NC(=O)CSc1nnc(C)s1,5,/,-8,9,-24
CNC[C@@H]1Oc2ccc(NC(=O)c3ccncc3)cc2C(=O)N([C@@H](C)CO)C[C@@H]1C,/,1,/,/,/
Cc1ccc(OCCC(=O)OCC(=O)NCCc2ccccc2)cc1,-2,-1,27*,-1,-9
CS(=O)(=O)c1ccc(Nc2nc(C(N)Cc3ccc(Cl)cc3)cs2)cc1 (stereo not drawn),25,2,33*,14,/
CCCN1CCN(C(=O)CCCNC(=O)Cn2cnc3sc(C)c(C)c3c2=O)CC1,-2,/,26*,-7,-8
c1ccc(CNn2nnc3ccccc32)cc1,0,-2,23*,11,/
C[C@H](CO)N1C[C@H](C)[C@@H](CN(C)CC2CCCCC2)Oc2ccc(NC(=O)C3CC3)cc2CC1=O,/,-1,/,/,/
CN1c2ccccc2C(O)=C(C(=S)Nc2ccccc2)S1(=O)=O,-1,/,-1,-1,0
O=C1C(Br)=Cc2cccc3cccc1c23,0,4,27*,29,-5
O=C(NC[C@H]1CC[C@H]2[C@H](CN2Cc2ccccc2F)O1)C1CCCCC1,/,0,/,/,/
COc1ccc(CN2C[C@H](O)COC[C@H]3O[C@H](CC(=O)N(C)C)CC[C@@H]32)cc1,/,2,/,/,/
C[C@@H]1CCCCO[C@H](CN(C)Cc2ccccc2)[C@@H](C)CN([C@H](C)CO)C(=O)c2cc(NS(=O)(=O)c3cn(C)cn3)ccc2O1,/,-3,/,/,/
O=C(/C=C/c1ccccc1)Nc1ccc(CN2CCOCC2)cc1,1,-3,5,65*,-13
Cc1cc2c(c(=O)o1)[C@@]1(C(=O)N(C)c3c(Br)cccc31)C1=C(CCCC1=O)O2,/,3,/,/,/
CCOCCn1c(COc2ccccc2)nc2ccccc21,0,/,12,40*,-4
COc1ccc(N2C(=O)CSC23C(=O)N2CCCc4cccc3c42)cc1 (stereo not drawn),0,/,5,21,2
CC1(c2ccc(Cl)cc2)NC(=O)N(CC(=O)Nc2ccc3c(c2)OCO3)C1=O (stereo not drawn),-4,0,35*,13,/
O=S1(=O)CC(c2ccccc2)=NN=C(c2ccccc2)C1,1,2,2,36*,/
Fc1ccc(-c2csc(N3CCSCC3)n2)cc1,-1,-4,6,41*,7
CC(=O)N(C)C[C@@H]1Oc2cc(C#Cc3cccc(F)c3)ccc2S(=O)(=O)N([C@H](C)CO)C[C@@H]1C,/,2,/,/,/
NC(=O)c1ccccc1N=Cc1cccnc1,2,-1,33*,-7,3
OCCOCCN1CCN(C2=Nc3ccccc3Sc3ccccc32)CC1,0,1,2,-11,6
O=C(CN(Cc1ccco1)C(=O)CNS(=O)(=O)c1ccc(Cl)cc1)NC1CCCCC1,1,/,-4,38*,3
SMILES,MPTP block,CFTR F508del cor,CendR NRP1 mod,SKN-1 block,ATG4B inhibitor
CC1(c2ccc3ccccc3c2)CCC(=O)O1 (stereo not drawn),-1,8.7*,13,21,-1
N#CCCn1cc(/C=N/O)c(-c2ccc(F)cc2)n1,0,/,-6,0,-1
CC(=O)Cc1nsc(NC(=O)c2cn(-c3ccccc3)nc2-c2ccc(Br)cc2)n1,37,/,32*,-1,3
CC1CCCCN1S(=O)(=O)c1ccc(N(C(=O)c2cnccn2)C(C(=O)NC2CCCCC2)c2cccs2)cc1 (stereo not drawn),0,/,28*,6,-5
C[C@H](CO)N1C[C@H](C)[C@@H](CN(C)Cc2ccc(C(=O)O)cc2)Oc2c(NC(=O)Cc3ccccc3)cccc2C1=O,0,1,30*,15,-8
Fc1ccc(CNC(=S)Nc2ccccc2Cl)cc1,3,/,2,3,10
COc1ccc(C(=O)NCc2ccc3c(c2)cc(C)n3C)cc1,1,1,13,44*,-11
Cc1nn(-c2ccccc2)c(Cl)c1/C=C1\SC(=S)N(CCCCCC(=O)O)C1=O,6,-3,-33,5,5
O=[N+]([O-])c1ccc(OS(=O)(=O)Cc2ccccc2)cc1,1,0,1,-3,-11
O=C(C1CCCC1)N1CC[C@@H]2[C@H]1c1cc(-c3cccc(F)c3)ccc1N[C@@H]2CO,/,1,/,/,/
COc1ccccc1C(=O)Nc1ccc2c(c1)nc(CCNC(=O)c1ccco1)n2C,0,10*,5,6,-8
C[C@H]1CN([C@@H](C)CO)C(=O)c2cc(NS(=O)(=O)c3ccc(F)cc3)ccc2O[C@@H]1CN(C)C(=O)Nc1ccccc1,/,-1,/,/,/
CCN(CCn1cccn1)C(=O)CCc1nnc(-c2ccccc2)o1,0,-3,6,2,8
Nc1nc(O)c(N=Nc2ccc(S(N)(=O)=O)cc2)c(=O)[nH]1,/,-1,/,/,2
COc1ccc(C(NC(=O)C(C)(C)C)NC(=O)C(C)(C)C)cc1,4,/,20*,-3,-7
C[C@@H]1CN([C@H](C)CO)C(=O)c2cc(N(C)C)ccc2O[C@@H]1CN(C)Cc1ccc(C(=O)Nc2ccccc2N)cc1,/,9.2*,/,/,/
CC(C)NC(=O)Nc1ccc2c(c1)C(=O)N([C@H](C)CO)C[C@@H](C)[C@H](CN(C)C(=O)NC1CCCCC1)OCCCC[C@@H](C)O2,/,2,/,/,/
CCn1nnc2sc3c(c2c1=O)CCC(C)C3 (stereo not drawn),-1,/,9,36*,-8
C[C@H]1CN([C@@H](C)CO)S(=O)(=O)c2ccc(-c3ccncc3)cc2O[C@H]1CN(C)C(=O)c1ccc2c(c1)OCO2,/,2,/,/,/
CCCCSC(=S)NC1CCS(=O)(=O)C1 (stereo not drawn),0,-1,25*,-5,-2
COc1ccc(OCCCC(=O)N2CCCc3ccccc32)cc1,1,/,7,-19,5
CC(Nc1cccc2ccccc12)C(=O)N/N=C/c1ccccn1 (stereo not drawn),1,/,40*,-6,-26
Oc1ccc(/C=N/Nc2cc(N3CCOCC3)nc(N3CCOCC3)n2)cc1O,2,/,26*,6,-8
O=S1(=O)C=C(Oc2ccc(F)cc2)c2ccccc21,2,/,-7,21,7
CCN1[C@@H]2Cn3c(ccc(-c4ccccc4F)c3=O)[C@H]1[C@@H](C(=O)NCc1ccccc1)[C@@H]2CO,/,2,/,/,/
COc1ccc([C@H]2/C=C\CN(C(=O)C3CC3)[C@@H](C)C(=O)N2Cc2ccc(F)cc2)cc1,0,1,33*,-7,-6
O=C1CC(NNC(=O)c2ccc(Br)cc2)C(=O)N1 (stereo not drawn),2,1,-3,43*,3
O=C(C[C@@H]1CC[C@@H]2NC[C@H](O)COC[C@H]2O1)NCCc1ccncc1,/,0,/,/,/
